Nrf2 activator – activators of Nrf2 (ARE) signaling; AREc32 ARE-luciferase reporter (MCF7-derived line), luminescence, 24 h; Potency, µM (titrated, usually from 46.1 µM), actives largely listed as activators; 410,000 tested, 0.31% active; AID 624171; also: nearly all actives have a fitted effect of over 65% in size
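Each well held 1000 AREc32 cells, which were incubated with compound for 24 hr at 37 deg C after overnight attachment, and ARE reporter activity was quantified by firefly luciferase luminescence.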
Nrf2 block – blocks Nrf2 signaling. Potency, µM (doses to about 46 µM), actives largely listed as inhibitors. 360,000 tested, 2.1% active. A549 ARE-Fluc reporter, luciferase luminescence, 18-24 h. AID 504444; also: nearly all actives have a fitted effect of over 60% in size
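Quantitative HTS in A549 cells stably bearing an antioxidant response element-firefly luciferase construct. Inhibition of Nrf2-driven transcription was scored by luminescence after 18-24 h of compound exposure at 37 °C.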
TGFb inhibitor – blocks TGF-b signaling; HepG2 CAGA-GFP TGF-b/SMAD3 reporter, GFP fluorescence, 18 h; TGF-beta stimulated, 500 pg/mL final; Potency, µM (highest dose often 46.1 µM), actives largely listed as inhibitors; 410,000 tested, 1.2% active; AID 588855; also: nearly all actives have a fitted effect of over 65% in size
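GFP signal (ex488/em500-530) from TGF-beta-stimulated HEPG2 CAGA-GFP cells, 500 pg/mL final, 18 h at 37 degrees C in DMEM plus 1% FBS, normalized to unstimulated and DMSO-stimulated controls.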
A549 viability – A549 cytotoxicity, counter-screen for Nrf2 inhibitors. Potency, µM (series often up to 46 µM), usual class: inhibitors. A549 ARE-Fluc cells, CellTiter-Fluor viability, 18-24 h. 390,000 tested, 0.16% active
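Cytotoxicity counterscreen: CellTiter-Fluor fluorescence was measured in A549 ARE_Fluc cells after 18-24 h of compound exposure in a concentration series. The subsequent BugLite luminescent read reports ARE-luciferase activity.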
HepG2 tox – kills HepG2 cells in TGF-b inhibitor counter-screen. HepG2 CAGA-GFP viability, ATP luminescence, 18 h. Potency, µM (series often up to 46.1 µM), most hits filed as cytotoxic. 410,000 tested, 0.76% active. AID 588856
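CellTiter-Glo luminescence gave cytotoxicity after 18 hours at 37 degrees C. The cells were HepG2 CAGA-GFP in 1% FBS DMEM, stimulated with 500 pg/mL TGF-beta after compound addition. %Activity was normalised to no-cell wells (complete cell-killing) and DMSO (no toxicity), and curves were fitted and classified.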
Each line names hits and unclear results; the compound was inactive in the other large screens. In the library only some 3.6% were active in any assay of this set; here they are far more common. Calls follow the shape of the dose curve; as a rule, active = well fitted curve in the direction sought with a large enough effect; inconclusive = small, poorly fitted or top-dose-only effect, or another doubt; inactive = no such curve, though single readings can be large; an effect the other way counts as inactive or inconclusive.

Cc1cccc(C)c1NC(=O)CNC(=O)C(C)N1CCCCC1 (centres undefined)	TGFb inhibitor inconclusive
Cc1ccccc1C(=O)N1CCN(c2ccc(NC(=O)c3cccc(OC(C)C)c3)cc2)CC1	none
CCC(CC)C(=O)N(C)c1c(C)nc2c(OCc3cc(Cl)cc(Cl)c3)cccn12	TGFb inhibitor 12.6µM (no result: Nrf2 block, A549 viability)
COc1cc(OC)c2c(c1)O/C(=C\c1ccccc1)C2=O	none
O=C(c1cc(COc2cccc(C(F)(F)F)c2)on1)N1CCC(c2ccccc2)CC1	Nrf2 block 13µM, TGFb inhibitor inconclusive
CCCc1ccc(OCc2nc(-c3ccc(NC(=O)c4ccco4)cc3)no2)cc1	none
Cc1cccc(C#CC2=CC(=O)CC(C)(C)C2)c1	Nrf2 activator inconclusive (no result: Nrf2 block, A549 viability)
Cc1cc(C(=O)CN2C(=O)c3ccccc3S2(=O)=O)c(C)n1-c1ccccc1	Nrf2 block inconclusive
CC(=O)c1cc(C)c(OC(=O)c2ccccc2)c(C)c1	Nrf2 block inconclusive
CCC/C=C/c1ccc(CN2C(CC(C)C)C(=O)N(Cc3cn(CCC4OCCO4)nn3)CCS2(=O)=O)cc1 (centres undefined)	TGFb inhibitor inconclusive (no result: Nrf2 block, A549 viability)
COc1ccc(-c2c(C#Cc3ccsc3)c3ccccc3n2C)cc1	TGFb inhibitor inconclusive
N#CCCN(Cc1ccccc1)C(CCc1ccccc1)C(=O)NC1CCCCC1 (centres undefined)	TGFb inhibitor 12.6µM (no result: Nrf2 block, A549 viability)
O=[N+]([O-])c1ccc(N2CCN(C(=S)NCc3ccc(Cl)cc3)CC2)cc1	Nrf2 block 16µM, TGFb inhibitor inconclusive, A549 viability inconclusive
COc1ccccc1C(NC(=O)C1CCN(CCOc2ccc(Cl)cc2)CC1)c1ccccn1 (centres undefined)	none (no result: Nrf2 block, A549 viability)
COc1cccc(-c2nnc3sc(-c4ccccc4)nn23)c1	none
Cc1ccc(S(=O)(=O)N2CCN(C(=O)c3cc(-c4ccc(Br)cc4)n[nH]3)CC2)c(C)c1	Nrf2 block inconclusive, TGFb inhibitor inconclusive
CNC(=O)C1CCN(S(=O)(=O)c2c(C)noc2/C=C/N(C)C)CC1	none
COc1ccccc1-c1nc(SCc2ccccn2)n[nH]1	Nrf2 block inconclusive, HepG2 tox 13µM
O=C(Nc1ccncc1)C1c2ccccc2Oc2ccccc21	none
Cc1ccc(NC2=C/C(=N/S(=O)(=O)c3cccs3)c3ccccc3C2=O)cc1	Nrf2 block inconclusive, TGFb inhibitor inconclusive, A549 viability inconclusive, HepG2 tox 4µM
CCOC(=O)c1c(-c2ccc(OC)cc2)csc1/N=C/C1C(=O)CCCC1=O	HepG2 tox 16µM
CCN(c1ccccc1)C(CNS(=O)(=O)c1ccccc1)c1ccccc1 (centres undefined)	Nrf2 block 23µM, TGFb inhibitor 16µM
Fc1cccc(/C=C2\CCCC3=C2NC(=S)NC3c2cccc(F)c2)c1 (centres undefined)	Nrf2 block inconclusive, TGFb inhibitor 8.9µM
O=C(O)c1cccc(NS(=O)(=O)c2ccc3c(c2)C(=O)c2ccccc2C3=O)c1	none
NCCCn1c(C(=O)c2cc(Cl)c(N)c(Cl)c2)c2ccc([N+](=O)[O-])cc2[n+]1[O-]	Nrf2 activator inconclusive, TGFb inhibitor inconclusive, A549 viability 18µM
N/C(=N\OC(=O)c1ccc(Cl)cc1Cl)c1ccncc1	Nrf2 block inconclusive
CC(=O)c1ccc(OCc2cc(C(=O)N3CCC(c4ccncc4)CC3)no2)cc1	none
Cc1noc(C)c1S(=O)(=O)N1CCC(C(=O)N2CCN(c3cccc(C(F)(F)F)c3)CC2)CC1	Nrf2 block 18µM, TGFb inhibitor inconclusive
O=C1c2ccccc2C(=O)c2c1cccc2N(CCO)CCO	A549 viability inconclusive
Cc1ccc(S(=O)(=O)/N=C2\C=C(Nc3cccc(C(=O)O)c3)C(=O)c3ccccc32)c(C)c1	TGFb inhibitor 13µM, HepG2 tox 16µM
O=[N+]([O-])c1ccc(C(=S)N2CCN(c3ccc(F)cc3)CC2)cc1	Nrf2 block 18µM
O=C(CNCc1ccccc1)Nc1ccccc1-c1ccccc1	none
C=C1CCN([C@@H](CC(C)C)C(=O)NCc2cc(OC)c(OC)c(OC)c2)S(=O)(=O)c2ccccc21	none
CCOCCOC(=O)c1[nH]c2c(c1C)C(=O)CC(c1cc(OC)c(OC)c(OC)c1)C2 (centres undefined)	Nrf2 block 23µM
CSCCC(NC(=O)c1ccccc1Br)C(=O)NCc1ccc(F)cc1 (centres undefined)	none
CC12CCC(=O)C=C1C(O)CC1C2CCC2(C)C1CCC2(O)C(=O)CO (centres undefined)	none
CCC1(c2ccc(F)cc2)NC(=O)N(CC(=O)Nc2cccc(S(=O)(=O)N3CCCC3)c2)C1=O (centres undefined)	none
COc1ccc(CCNC(=O)Cn2c(=O)cc(C(F)(F)F)c3c(C)nn(C)c32)cc1OC	none
Cc1ccc(S(=O)(=O)N(C)c2ccc(OCC(=O)Nc3nc4c(ccc5ccccc54)s3)cc2)cc1	none
O=C(c1ccc2c(c1)C(=O)N(CCCO)C2=O)c1ccc2c(c1)C(=O)N(CCCO)C2=O	none (no result: Nrf2 block)
COc1c(N2CCN(C(=S)NCc3ccccc3)C(C)C2)c(F)cc2c(=O)c(C(=O)O)cn(C3CC3)c12 (centres undefined)	Nrf2 block 23µM, TGFb inhibitor inconclusive, A549 viability inconclusive
CNS(=O)(=O)c1cc(-c2nnc(Nc3ccc(NC(C)=O)cc3)c3ccccc23)ccc1C	TGFb inhibitor inconclusive
Cc1ccc2nc(Cl)c3cc(C(=O)NCCCN(C)Cc4ccccc4)sc3c2c1	TGFb inhibitor inconclusive, HepG2 tox 13µM
Cc1ccc(NC(=O)COC(=O)C2(CC(=O)NC(C)C)CCCC2)cc1C	none
COc1ccc(CCNc2oc(Cc3cccc4ccccc34)nc2C#N)cc1OC	Nrf2 block 20.6µM, TGFb inhibitor inconclusive
CN(C)/N=C/C=C1\CCC/C(=C\c2ccc(F)c(F)c2)C1=O	Nrf2 activator 18µM, Nrf2 block inconclusive, TGFb inhibitor inconclusive
CCOc1ccccc1NC(=O)c1cnc2n(c1=O)CCS2	none
CC(=O)Nc1ccc(/C(C)=N/NC(=O)c2ccc(CN3CCOCC3)cc2)cc1	none
O=C(Nc1cccc(OC(F)(F)F)c1)C1Cc2c(-c3ccccc3Oc3ccccc3)ccnc2O1 (centres undefined)	TGFb inhibitor 11µM (no result: Nrf2 block, A549 viability)
COc1ccc(S(=O)(=O)NC(CC(=O)NCCc2ccccc2)c2ccco2)cc1 (centres undefined)	none
Cc1ccc(NC(=O)c2ccc(NS(=O)(=O)/C=C/c3ccccc3)cc2)nc1	Nrf2 block 21µM
CC(C)Oc1ccccc1C1CC(=O)Nc2cc3c(cc21)OCO3 (centres undefined)	Nrf2 block 7.31µM, TGFb inhibitor inconclusive, A549 viability inconclusive
NS(=O)(=O)c1ccc(CCNC(=O)c2ccc([N+](=O)[O-])s2)cc1	Nrf2 block 9.2µM, TGFb inhibitor inconclusive, A549 viability inconclusive, HepG2 tox 20µM

From PubChem BioAssay
